High-throughput results (PubChem BioAssay)
GLP-1R inv ag = GLP-1 receptor (human) inverse agonism; P43220; Potency, µM (series often up to 38.3 µM), without a hit: top-dose activity change, negative = inhibition, actives largely listed as inhibitors; HEK293 GLP-1R CRE-luciferase, luminescence, 24 h; GLP-1R form is constitutively active; hit rate 1.6% among 410,000; AID 624417; note: potency is the fitted concentration of half-maximal effect; % is set by controls: 0 for no effect and ±100 for the full control effect; nearly all actives have a fitted effect of over 55% in size
Target sequence (P43220 whole entry, looked up): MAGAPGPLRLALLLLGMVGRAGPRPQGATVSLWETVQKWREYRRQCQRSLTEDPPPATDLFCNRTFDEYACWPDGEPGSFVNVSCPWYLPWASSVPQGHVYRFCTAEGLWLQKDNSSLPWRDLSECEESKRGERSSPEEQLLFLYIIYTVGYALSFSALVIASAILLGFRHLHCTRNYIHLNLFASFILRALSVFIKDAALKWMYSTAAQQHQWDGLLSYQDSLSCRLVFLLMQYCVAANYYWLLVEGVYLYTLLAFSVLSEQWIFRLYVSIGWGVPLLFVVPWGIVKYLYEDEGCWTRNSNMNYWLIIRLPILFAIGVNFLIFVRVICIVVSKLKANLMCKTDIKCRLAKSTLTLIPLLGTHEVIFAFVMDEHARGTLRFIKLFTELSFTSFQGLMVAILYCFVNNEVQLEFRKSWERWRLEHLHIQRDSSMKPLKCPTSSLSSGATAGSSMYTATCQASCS
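Inverse agonism was detected as reduced cAMP-driven luciferase luminescence after 24 h compound treatment. The cells were HEK293 clones expressing constitutively active human GLP-1R with the reporter. Reporter-only and GPR119 cell lines served as counterscreen controls.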
GLP1R ag = activates the human GLP-1 receptor; Potency, µM (series often up to 45.6 µM), inactives show at the top dose activation, usual class: activators; hit rate 0.007% among 380,000; HEK293 GLP-1R CRE-luciferase, luminescence, 4-6 h; cells express a hypersensitive GLP-1R form; AID 624172; note: potency is the fitted concentration of half-maximal effect; % of control where 0% means no effect
GLP1R cytotox = cytotoxicity in counter-screen for GLP-1R inverse agonists; HEK293 cAMP-luciferase reporter cells, luminescence, 24 h; Potency, µM (highest dose often 38.3 µM), for inactives: at the highest dose activity change, negative = inhibition, actives largely listed as inhibitors; hit rate 0.13% among 410,000; AID 624418;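 note: loss of luciferase light is scored as toxicity; potency is the fitted concentration of half-maximal effect; % is set by controls: 0 for no effect and ±100 for the full control effect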
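Seeding density was 200 cells/uL; after overnight-length (12 h) culture, 23 nL compounds went on for 24 h at 37 °C. Readout used a luciferase detection reagent, luminescence taken after 12 min at room temperature.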
Mm-Cpn inhibitor = blocks the Methanococcus maripaludis chaperonin Mm-Cpn | purified Mm-Cpn ATPase, ADP Transcreener TR-FRET | Potency, µM (doses to about 76.9 µM), inactives show at the top dose activity, negative = inhibition, most hits filed as inhibitors | hit rate 0.031% among 330,000 | AID 504842; note: potency is the fitted concentration of half-maximal effect; % is set by controls: 0 for no effect and ±100 for the full control effect; nearly all actives have a fitted effect of over 80% in size
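Compound-treated chaperonin, 25 nM final, turns over 10 uM ATP at 37°C for 30 min following a 10 min preincubation; ADP generated competes with ADP-d2 for Eu-cryptate antibody, lowering FRET.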
uPA generation = inhibitors of cell surface uPA generation. Potency, µM (top dose mostly 38.3 µM), for inactives: at the top dose activity change, negative = inhibition, usual class: inhibitors. hit rate 0.31% among 330,000. AID 540303. cell surface uPA generation assay, qHTS; active = well fitted inhibition curve with a large enough effect; inconclusive = small, poorly fitted or top-dose-only effect; inactive = no such curve, though single readings can be large or run the other way; tested in mouse RAW 264.7 cells; note: potency is the fitted concentration of half-maximal effect; % is set by controls: 0 for no effect and ±100 for the full control effect; nearly all actives have a fitted effect of over 55% in size
CCT modulator = changes cytosolic chaperonin activity; hit rate 0.3% among 360,000; activity change, % (test concentration not listed), hits read low; AID 651819; purified chaperonin ATPase assay, HTRF ADP detection, 30 min; in the data active = activity change below about -30%; note: % is set by controls: 0 for no effect and ±100 for the full control effect
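TRiC at 40 or 20 nM final (batch-dependent) in 30 mM Tris pH 7.4, 100 mM KCl, 5 mM MgCl2, 1 mM DTT, with compound at single 76 uM and 10 uM ATP, 30 min at 37 deg C. ADP detected by HTRF Transcreener, 665/615 ratio.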
Starred values were filed as active, the others as inactive; ? = inconclusive; . = not tested or not shown; ! = repeats disagree; [ ] = remark or other dose. Hits are enriched below; roughly 2.2% of the tested compounds scored in any of these assays. Unless noted, calls come from the whole dose curve; as a rule, active = well fitted curve in the direction sought with a large enough effect; inconclusive = small, poorly fitted or top-dose-only effect, or another doubt; inactive = no such curve, though single readings can be large; an effect the other way counts as inactive or inconclusive.

SMILES	GLP-1R inv ag	GLP1R ag	GLP1R cytotox	Mm-Cpn inhibitor	uPA generation	CCT modulator
COc1cccc(N2CCN(C(=O)CCc3nnc4ccc(N5CCCC5)nn34)CC2)c1	-9%	4%	-9%	-9%	-7%	-42*
COc1ccc(CNC(=O)CSc2ncc3c(n2)-c2cc(Cl)ccc2N(C)S3(=O)=O)cc1	7%	.	0%	.	.	.
COc1ccc(Cl)cc1NC(=O)CN(C)C(=O)C12CC3CC(CC(Cl)(C3)C1)C2	?	0%	-13%	-5%	6%	-3
O=C(Cc1cccc(C(F)(F)F)c1)Nc1ccccc1N1CCCC1	10µM*	14%	5%	1%	-2%	-2
CCOC(=O)N1CCC(NC(=O)c2ccc3c(c2)N(Cc2ccccc2)CCS3)CC1	?	7%	-12%	0%	?	-4
CC(C)c1ccc(S(=O)(=O)N2CCN(C(=O)CCNC(=O)Nc3ccccc3)CC2)cc1	?	-7%	4%	1%	-27%	-2
CCCn1c(NC(=O)c2ccccc2)nc2ccccc21	11µM*	6%	?	-1%	-3%	2
Cc1ccc(Cc2c(-c3ccc(C)cc3)nc3ccc(Cl)cn23)cc1	10µM*	-3%	-4%	.	.	-17
O=C(NCC(c1ccco1)N1CCN(c2ccc(F)cc2)CC1)OCc1ccccc1 (stereo not drawn)	3.5µM*	-1%	14%	-3%	-8%	0
O=C(O)CCCNc1cc(N2CCN(C(=O)c3ccco3)CC2)c2noc3c2c1C(=O)c1ccccc1-3	8%	1%	-8%	35µM*	-3%	0
COc1cccc(C(=O)c2cn(CC(=O)NCc3ccccc3)c3nc(C)ccc3c2=O)c1	-11%	.	-20%	.	.	.
COc1ccc(C(=O)NC(C)C2CC3CCC2C3)c(OC)c1 (stereo not drawn)	10µM*	-1%	3%	-1%	0%	-3
CCOc1ccc(NS(=O)(=O)c2cc(NC(=O)CCC(=O)c3cccs3)ccc2Cl)cc1	10µM*	11%	-30%	-3%	18%	0
CCCCCCSc1cccc(-c2nc3ccccn3c2NCc2ccccc2)c1	?	4%	-8%	-3%	-11%	3
COc1ccc(-c2nn(-c3ccccc3)cc2/C=N/O)cc1OC	?	9%	1%	0%	-3%	-1
Cc1ccc(S(=O)(=O)NCC(c2ccc(N(C)C)cc2)N2CCc3ccccc32)cc1C (stereo not drawn)	?	.	13%	.	.	.
Cc1ccccc1OCC(=O)OCc1cc(=O)n2nc(C3CCCCC3)sc2n1	8%	.	7%	.	.	.
O=C(NC1CCCCC1)C(c1ccncc1)N(C(=O)c1ccco1)c1ccc(F)cc1 (stereo not drawn)	16%	3%	-6%	0%	3%	0
O=C(Cc1c[nH]c2ccccc12)N1CCN(S(=O)(=O)c2cccc(Cl)c2Cl)CC1	10µM*	-3%	?	3%	7%	2
CCC(Sc1ncc(S(=O)(=O)c2ccc(Cl)cc2)c(=O)[nH]1)C(=O)Nc1ccc(OC)cc1 (stereo not drawn)	8%	-6%	-5%	.	.	.
COc1ccc(NC(=O)N2CC(C)OC(C)C2)cc1OC (stereo not drawn)	5%	-8%	5%	-1%	.	0
COc1ccc(C(=O)NNC(=O)C(=O)Nc2ccc(C)cc2)cc1	0%	5%	1%	0%	0%	-9
CCOC(=O)c1c(Nc2ccc(OCC)cc2)nnc(-c2ccccc2)c1-c1ccccc1	-15%	6%	1%	.	.	.
CCNc1ccc(Br)cc(C(=O)/C=C/c2ccc3c(c2)OCO3)c1=O	24%	4%	11%	-1%	2%	-1
CCSc1nc2ccccc2c(OCc2ccc(Cl)cc2)c1C(=O)OC	22µM*	.	4%	.	.	.
SMILES	GLP-1R inv ag	GLP1R ag	GLP1R cytotox	Mm-Cpn inhibitor	uPA generation	CCT modulator
COc1ccc(S(=O)(=O)N2CCN(Cc3nc4ccc(C)cc4o3)CC2)cc1OC	3%	.	-7%	.	.	.
COCCN(C(=O)CSc1nc2ccc(C)cc2[nH]1)c1c(N)n(Cc2ccccc2)c(=O)[nH]c1=O	0%	7%	-7%	2%	1%	-39*
Nc1nc(SCc2ccccc2)c2ncn(Cc3ccccc3)c2n1	7.9µM*	23%	-1%	.	1%	-1
CCc1ccc(-c2n[nH]nc2C2=CC(=O)C[C@H](c3ccc(F)cc3)C2)cc1	8.9µM*	-5%	-10%	.	.	0
CN(c1ccccc1)S(=O)(=O)c1cccc(C(=O)OCC(=O)NCc2ccco2)c1	1%	5%	-1%	1%	-6%	-1
COc1cc(O)c(C(=O)/C=C/c2ccccc2)c(OC)c1	?	-4%	-1%	-3%	8.9µM*	0
CCOC(=O)C1(Cc2ccc(OC)cc2)CCN(C(=O)c2ccc3[nH]ccc3c2)CC1	4.5µM*	1%	-12%	-2%	11µM*	-23
CCN(CC)S(=O)(=O)c1ccc2c(c1)N(CC(=O)NCc1ccccc1)C(=O)C1CCCCN21 (stereo not drawn)	6%	.	0%	.	.	.
CCN(CC)S(=O)(=O)c1ccc(N2CCOCC2)c(NC(=O)c2cccc3ccccc23)c1	0%	17%	-8%	1%	-14%	-2
COCCNC(=S)NN=C1CCCCC1	-9%[7.66 µM]	-1%	-1%[7.66 µM]	-3%	0%	-1
CCC(C)NC(=O)c1nn(-c2ccc(C)cc2)nc1CO (stereo not drawn)	1%	.	2%	.	.	.
Cc1nnc(SCC(=O)Nc2ccc(S(=O)(=O)N3CCCC3)cc2)n1N	-1%	-9%	-7%	2%	2%	0
Cc1ccccc1Cn1cc(CCC(=O)NCc2cccc(Br)c2)c2ccccc21	?	.	3%	.	.	.
CCCNS(=O)(=O)c1ccc(Oc2ncc(C(F)(F)F)cc2Cl)cc1	11µM*	0%	-3%	-3%	4%	-1
CC[C@H]1OC(=O)C[C@@H](O)[C@H](C)[C@@H](O[C@@H]2O[C@H](C)C[C@H](N(C)C)[C@@H]2O)[C@@H](CC=O)C[C@@H](C)C(=O)/C=C\[C@]2(C)O[C@H]2[C@@H]1C	.	-4%	.	.	.	.
CCn1c(=N)c(C(=O)NCC2CCCO2)cc2c(=O)n3cc(C)ccc3nc21 (stereo not drawn)	20%	0%	263%	.	.	.
Cc1ccc(N2CCN(Cc3nnc(-c4ccc5c(c4)OCO5)o3)CC2)c(C)c1	5%	.	4%	.	.	.
